In PubChem BioAssay one finds normalised cell number data, which are given here for 40 compounds.

A short description of the first assay: differential killing of epithelial or mesenchymal cells, primary screen, imaging, PC-3E GFP, TEM4-18 mCherry, co-culture (AID 1345086).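 Also: cells exposed to compound for 72 h before imaging.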 The following applies: imaging cell counts, measured here: epithelial PC-3E GFP cell survival, at 1 µM.
Regarding `NC(=O)c1ncn(C2O[C@H](CO)[C@@H](O)[C@H]2O)c1N` (stereo partly drawn), the normalised cell number turned out to be 1.13.

Consider `CO/N=C(/C(=O)N[C@@H]1C(=O)N2C(C(=O)OCSC(=O)c3ccco3)=CCS[C@H]12)c1csc(N)n1`, for which the normalised cell number was 1.31.

`CC(=O)[C@@]12O[C@](C)(c3ccccc3)O[C@@H]1CC1C3CCC4=CC(=O)CC[C@]4(C)C3CC[C@@]12C` (stereo partly drawn) yielded a normalised cell number of 1.05.

Turning to `CC(=O)c1ccc2c(c1)Sc1ccccc1N2CCCN1CCN(CCO)CC1`, the normalised cell number was 1.21.

As for `CO/N=C(/C(=O)NC1C(=O)N2C(C(=O)O)=C(CSc3nnnn3C)CSC12)c1csc(N)n1` (stereo not drawn), the normalised cell number turned out to be 1.17.

Consider `O=c1[nH]c(=O)n([C@H]2C[C@H](O)C(CO)O2)cc1I` (stereo partly drawn), for which the normalised cell number amounted to 1.09.

The compound `CC(=O)OC1CC2CCC1(C)C2(C)C` (stereo not drawn) had a normalised cell number of 0.91.

Compound `C[C@@H]1CC2C3CCC4=CC(=O)C=C[C@]4(C)[C@@]3(F)[C@@H](O)C[C@]2(C)[C@H]1C(=O)CO` (stereo partly drawn) gave a normalised cell number of 1.08.

The assay is the same for the next values; noted with them: imaging cell counts, measured here: mesenchymal TEM4-18 mCherry cell survival, at 1 µM.
Compound `C[C@]12C=CC(=O)C=C1CCC1C2[C@@H](O)C[C@@]2(C)C1CC[C@]2(O)C(=O)COP(=O)(O)O` (stereo partly drawn) showed a normalised cell number of 1.15.

`CC(C)OC(=O)CCC/C=C\C[C@@H]1[C@@H](/C=C/C(O)COc2cccc(C(F)(F)F)c2)[C@H](O)C[C@@H]1O` (stereo partly drawn) gave a normalised cell number of 1.08.

`CC12CCC3c4ccc(O)cc4CCC3C1C[C@H](O)[C@@H]2O` (stereo partly drawn) yielded a normalised cell number of 0.89.

The compound `CC(C)(CO)C(O)C(=O)NCCC(=O)NCCSSCCNC(=O)CCNC(=O)C(O)C(C)(C)CO` (stereo not drawn) displayed a normalised cell number of 0.8.

For `COc1cc(O)cc(C(=O)c2ccccc2)c1S(=O)(=O)O`, the normalised cell number was 1.18.

Turning to `NCCCC(N)C(=O)O` (stereo not drawn), the normalised cell number turned out to be 1.02.

Turning to `N[C@@H](CO)c1ccccc1`, the normalised cell number came to 0.88.

Compound `CC(=O)Oc1cc2c(s1)CCN([C@H](C(=O)C1CC1)c1ccccc1F)C2` yielded a normalised cell number of 0.98.

As to `Cc1oc(=O)oc1CN1CCN(c2cc3c(cc2F)c(=O)c(C(=O)O)c2n3C(C)C2)CC1` (stereo not drawn), the normalised cell number turned out to be 0.91.

Consider `O=C(O)c1ccccc1-c1c2cc(I)c(=O)c(I)c-2oc2c(I)c(O)c(I)cc12`, for which the normalised cell number was determined as 0.5.

Compound `NC(N)=NCCCC(N)C(=O)O` (stereo not drawn) had a normalised cell number of 0.87.

In turn, `Cc1cc(=O)c(C(=O)N[C@@H](C(=O)N[C@@H]2C(=O)N3C(C(=O)O)=C(CSc4nnnn4C)CSC23)c2ccc(O)cc2)c[nH]1` (stereo partly drawn) returned a normalised cell number of 1.12.

With `CC1(C)O[C@@H]2CC3C4CCC5=CC(=O)C=C[C@]5(C)C4[C@@H](O)C[C@]3(C)[C@]2(C(=O)CO)O1` (stereo partly drawn), the normalised cell number turned out to be 1.14.

Take `C=C(C)C1CC=C(C)CC1` (stereo not drawn): the normalised cell number amounted to 0.96.

`NC(=O)C1CCCN1C(=O)C(Cc1cnc[nH]1)NC(=O)C1CCC(=O)N1` (stereo not drawn) gave a normalised cell number of 1.04.

`OC[C@@H](O)[C@H](O)[C@@H](O)[C@H](O)CO` gave a normalised cell number of 1.08.

Consider `COc1nc(N)nc2c1ncn2C1O[C@H](CO)[C@@H](O)[C@@H]1O` (stereo partly drawn), for which the normalised cell number was 0.91.

Regarding `Nc1nc(NC2CC2)c2ncn(C3C=C[C@@H](CO)C3)c2n1` (stereo partly drawn), the normalised cell number was 1.26.

On to `CCN(CC)C(=O)C1(c2ccccc2)CC1CN` (stereo not drawn), for which the normalised cell number was determined as 0.98.

`Cc1cc(CC(C)CC(C)(C)C)n(O)c(=O)c1` (stereo not drawn) (tested in a mixture with another compound) yielded a normalised cell number of 0.95.

`CC1/C=C/C=C/C=C/C=C/C=C/C=C/C=C/C(O[C@@H]2O[C@H](C)[C@H](O)[C@@H](O)[C@@H]2N)CC(O)C(C(=O)O)C(O)CC(=O)CC(O)CC(O)CC(O)CC(=O)CCCC(=O)CC(=O)OC1C(C)CC(C)C(O)CC(=O)c1ccc(N)cc1` (stereo partly drawn) displayed a normalised cell number of 1.03.

In the case of `CCCC[C@@H](CC)COC(=O)C(C#N)=C(c1ccccc1)c1ccccc1`, the normalised cell number was 1.09.

`O=C1c2c(O)cccc2[C@@H](O[C@@H]2O[C@H](CO)[C@H](O)[C@@H](O)[C@H]2O)c2cc(CO)cc(O)c21`: the normalised cell number came out at 0.88.

Compound `Cc1cc2nc3c(=O)[nH]c(=O)nc-3n(C[C@@H](O)[C@@H](O)[C@@H](O)COP(=O)(O)O)c2cc1C` showed a normalised cell number of 1.04.

Consider `C#C[C@]1(O)CCC2C3CCc4cc(OC5CCCC5)ccc4C3CC[C@@]21C` (stereo partly drawn), for which the normalised cell number is 1.

As to `CSCC[C@H](NC(=O)[C@H](Cc1c[nH]c2ccccc12)NC(=O)[C@H](C)NC(=O)OC(C)(C)C)C(=O)N[C@@H](CC(=O)O)C(=O)N[C@@H](Cc1ccccc1)C(N)=O`, the normalised cell number was found to be 1.13.

`C[C@]12CCC(=O)C=C1[C@@H]1C[C@@H]1C1C2CC[C@@]2(C)C1[C@@H]1C[C@@H]1[C@@]21CCC(=O)O1` (stereo partly drawn) gave a normalised cell number of 0.91.

With `COc1c(O)cc2c(c1O)[C@H]1O[C@H](CO)[C@@H](O)[C@H](O)[C@@H]1OC2=O`, the normalised cell number is 1.11.

In the case of `CC(C)(O)c1ccccc1CC[C@@H](SC1(CC(=O)O)CC1)c1cccc(/C=C/c2ccc3ccc(Cl)cc3n2)c1`, the normalised cell number was 1.16.

In turn, `CC(C)C/C=C/C=C\C(=O)N[C@@H](CC(N)=O)C(=O)N[C@@H]1C(=O)N[C@H](c2ccc(O)cc2)C(=O)N[C@H](CCCN)C(=O)N[C@H]([C@H](C)O)C(=O)N[C@@H](c2ccc(O)cc2)C(=O)N[C@H](c2ccc(O)cc2)C(=O)N[C@@H]([C@H](C)O)C(=O)N[C@@H](Cc2ccccc2)C(=O)N[C@H](CCCN)C(=O)N[C@@H](c2ccc(O[C@@H]3O[C@H](CO)[C@H](O)[C@@H](O)[C@@H]3O[C@@H]3O[C@H](CO)[C@@H](O)[C@H](O)[C@H]3O)cc2)C(=O)NC(C(C)O)C(=O)N[C@@H](c2ccc(O)cc2)C(=O)NCC(=O)N[C@@H](CC(C)C)C(=O)N[C@H](C)C(=O)N[C@@H](c2ccc(O)c(Cl)c2)C(=O)O[C@@H]1C(N)=O` (stereo partly drawn) registered a normalised cell number of 0.93.

In the case of `O=C1SCN(Cc2ccccc2)CN1Cc1ccccc1`, the normalised cell number worked out at 0.86.

As for `CC(=O)[C@H]1CCC2C3CC=C4C[C@@H](OC(=O)CCC(=O)O)CC[C@]4(C)C3CC[C@@]21C` (stereo partly drawn), the normalised cell number was determined as 0.93.

As for `NC(=O)c1ncn(C2O[C@H](CO)[C@@H](O)[C@H]2O)c1N` (stereo partly drawn), the normalised cell number was 1.

The compound `CO/N=C(/C(=O)N[C@@H]1C(=O)N2C(C(=O)OCSC(=O)c3ccco3)=CCS[C@H]12)c1csc(N)n1` returned a normalised cell number of 0.94.

Compound `CC(=O)[C@@]12O[C@](C)(c3ccccc3)O[C@@H]1CC1C3CCC4=CC(=O)CC[C@]4(C)C3CC[C@@]12C` (stereo partly drawn) gave a normalised cell number of 1.26.

`CC(=O)c1ccc2c(c1)Sc1ccccc1N2CCCN1CCN(CCO)CC1` registered a normalised cell number of 1.23.

For `CO/N=C(/C(=O)NC1C(=O)N2C(C(=O)O)=C(CSc3nnnn3C)CSC12)c1csc(N)n1` (stereo not drawn), the normalised cell number worked out at 1.06.

Compound `O=c1[nH]c(=O)n([C@H]2C[C@H](O)C(CO)O2)cc1I` (stereo partly drawn) gave a normalised cell number of 1.07.

`CC(=O)OC1CC2CCC1(C)C2(C)C` (stereo not drawn) displayed a normalised cell number of 0.94.

`C[C@@H]1CC2C3CCC4=CC(=O)C=C[C@]4(C)[C@@]3(F)[C@@H](O)C[C@]2(C)[C@H]1C(=O)CO` (stereo partly drawn): the normalised cell number came to 1.16.
